Test results from the supplement of paper PMC12645437, “Orthogonal IMiD-Degron Pairs Induce Selective Protein Degradation in Cells” (ACS Chemical Biology, 2025).
The full ranking holds about 8,300 sequences; the median of “log2 fold change of degron read counts, EGFP-low vs EGFP+ sorted cells (limma voom), compound-induced degradation” is about -1.1, and the highest 2% start at about 3.2. Many of the other results were omitted from the sample, so the highest values are more common in it than they were.

T1: CRBN, Q96SW2
T1 chain: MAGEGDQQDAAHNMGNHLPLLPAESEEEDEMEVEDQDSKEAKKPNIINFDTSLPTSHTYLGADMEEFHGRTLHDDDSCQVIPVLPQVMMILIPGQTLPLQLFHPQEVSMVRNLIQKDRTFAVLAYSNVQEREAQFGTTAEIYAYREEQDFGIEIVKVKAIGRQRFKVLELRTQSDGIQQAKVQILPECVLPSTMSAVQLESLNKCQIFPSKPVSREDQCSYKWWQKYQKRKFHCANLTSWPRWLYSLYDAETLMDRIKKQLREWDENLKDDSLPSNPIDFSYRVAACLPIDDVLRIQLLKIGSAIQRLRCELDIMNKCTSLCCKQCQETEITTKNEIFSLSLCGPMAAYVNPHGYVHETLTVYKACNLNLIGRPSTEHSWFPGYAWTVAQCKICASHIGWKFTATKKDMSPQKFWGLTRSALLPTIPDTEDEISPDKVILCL


Molecular target: T1, CRBN, Q96SW2
Assay: log2 fold change of degron read counts, EGFP-low vs EGFP+ sorted cells (limma voom), compound-induced degradation; higher = more compound-induced degradation of the degron-EGFP fusion; degrons are variants of IKZF1/3 zinc finger 2; compound dose not given here
Settings: Jurkat, 18 h
[1] = compound: compound 19 (5-tert-butyl-thalidomide)
[2] = compound: compound 22 (5-morpholino-thalidomide)
[3] = compound: compound 33 (diphenyl IMiD analogue)
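Further: pooled lentiviral library of zinc finger degron-EGFP fusions in mCherry-positive Jurkat cells, FACS-sorted after compound exposure, with degron abundance counted by next-generation sequencing.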

| Sequence | log2 fold change of degron read counts [1] | log2 fold change of degron read counts [2] | log2 fold change of degron read counts [3] | log2 fold change of degron read counts (compound: thalidomide) |
| --- | --- | --- | --- | --- |
| FICPICGRGFTQKGNLLRHIKL [46F_47I_49P_50I_52G_53R_54G_55F_67L_, Q9UKT9] | -2.06 | -1.04 | -0.776 | 0.0621 |
| FTCPICGHHFTQKGNLLRHIKL [46F_47T_49P_50I_52G_53H_54H_55F_67L_, Q9UKT9] | -2.5 | -2.32 | -1.56 | -1.14 |
| FTCEQCGAKFTQKGNLLRHIKL [46F_47T_49E_50Q_52G_53A_54K_55F_67L_, Q9UKT9] | -1.64 | -1.04 | -1.94 | 0.449 |
| FFCPQCGAVFTQKGNLLRHIKL [46F_47F_49P_50Q_52G_53A_54V_55F_67L_, Q9UKT9] | 0.252 | 0.896 | 0.248 | -0.636 |
| FQCPVCGAVFTQKGNLLRHIKL [46F_47Q_49P_50V_52G_53A_54V_55F_67L_, Q9UKT9] | -0.23 | 3.11 | 2.75 | 3.75 |
| FMCPVCGAVFTQKGNLLRHIKL [46F_47M_49P_50V_52G_53A_54V_55F_67L_, Q9UKT9] | -1.41 | -0.169 | 1.97 | 1.09 |
| FKCNICGAVFTQKGNLLRHIKL [46F_47K_49N_50I_52G_53A_54V_55F_67L_, Q9UKT9] | -2.43 | -2.68 | -2.59 | -1.81 |
| FYCNICGAVFTQKGNLLRHIKL [46F_47Y_49N_50I_52G_53A_54V_55F_67L_, Q9UKT9] | 1.85 | 2.59 | 1.47 | -0.489 |
| FVCPVCGAVFTQKGNLLRHIKL [46F_47V_49P_50V_52G_53A_54V_55F_67L_, Q9UKT9] | -0.832 | 1.08 | 1.95 | 1.7 |
| FGCPVCGAVFTQKGNLLRHIKL [46F_47G_49P_50V_52G_53A_54V_55F_67L_, Q9UKT9] | 3.56 | 2.4 | 2.72 | 1.15 |
| FQCPQCGAVFTQKGNLLRHIKL [46F_47Q_49P_50Q_52G_53A_54V_55F_67L_, Q9UKT9] | -1.53 | 0.725 | 0.715 | 3.42 |
| FSCPVCGAVFTQKGNLLRHIKL [46F_47S_49P_50V_52G_53A_54V_55F_67L_, Q9UKT9] | 1.86 | 1.28 | 2.79 | 1.39 |
| FVCPQCGAVFTQKGNLLRHIKL [46F_47V_49P_50Q_52G_53A_54V_55F_67L_, Q9UKT9] | -2.28 | -1.6 | 0.556 | -0.724 |
| FDCPVCGAVFTQKGNLLRHIKL [46F_47D_49P_50V_52G_53A_54V_55F_67L_, Q9UKT9] | 0.0323 | -0.349 | 1.32 | 1.15 |
| FQCNICGAVFTQKGNLLRHIKL [46F_47Q_49N_50I_52G_53A_54V_55F_67L_, Q9UKT9] | -1.01 | 2.01 | 1.99 | 3.47 |
| FHCDQCGAPFTQKGNLLRHIKL [46F_47H_49D_50Q_52G_53A_54P_55F_67L_, Q9UKT9] | -0.672 | -1.82 | -1.8 | -2.97 |
| FKCSVCGHPFTQKGNLLRHIKL [46F_47K_49S_50V_52G_53H_54P_55F_67L_, Q9UKT9] | -2.15 | -2.09 | -2.23 | -1.7 |
| FYCPICGHMFTQKGNLLRHIKL [46F_47Y_49P_50I_52G_53H_54M_55F_67L_, Q9UKT9] | -1.06 | -1.25 | -0.462 | -1.34 |

| Sequence | log2 fold change of degron read counts [1] | log2 fold change of degron read counts [2] | log2 fold change of degron read counts [3] | log2 fold change of degron read counts (compound: thalidomide) |
| --- | --- | --- | --- | --- |
| FECDVCGAMFTQKGNLLRHIKL [46F_47E_49D_50V_52G_53A_54M_55F_67L_, Q9UKT9] | -2.71 | -3.65 | -2.05 | -1.53 |
| FWCEQCGANFTQKGNLLRHIKL [46F_47W_49E_50Q_52G_53A_54N_55F_67L_, Q9UKT9] | 0.0998 | 2.8 | -0.0431 | -0.721 |
| FICNVCGAVFTQKGNLLRHIKL [46F_47I_49N_50V_52G_53A_54V_55F_67L_, Q9UKT9] | -2.28 | -1.69 | 0.455 | -0.566 |
| FQCNVCGAVFTQKGNLLRHIKL [46F_47Q_49N_50V_52G_53A_54V_55F_67L_, Q9UKT9] | -1.74 | 1.21 | 1.22 | 3.41 |
| FYCNVCGAVFTQKGNLLRHIKL [46F_47Y_49N_50V_52G_53A_54V_55F_67L_, Q9UKT9] | -0.0367 | 1.2 | 0.445 | -1.56 |
| FRCPVCGAQFTQKGNLLRHIKL [46F_47R_49P_50V_52G_53A_54Q_55F_67L_, Q9UKT9] | -0.139 | 0.391 | 0.974 | 1.28 |
| FWCPVCGAQFTQKGNLLRHIKL [46F_47W_49P_50V_52G_53A_54Q_55F_67L_, Q9UKT9] | 2.98 | 3.92 | 2.63 | 2.09 |
| FSCPVCGAQFTQKGNLLRHIKL [46F_47S_49P_50V_52G_53A_54Q_55F_67L_, Q9UKT9] | 2.24 | 2.08 | 1.65 | 1.45 |
| FVCPQCGAQFTQKGNLLRHIKL [46F_47V_49P_50Q_52G_53A_54Q_55F_67L_, Q9UKT9] | -1.74 | 0.725 | 1.72 | 1.08 |
| FYCPVCGAQFTQKGNLLRHIKL [46F_47Y_49P_50V_52G_53A_54Q_55F_67L_, Q9UKT9] | 2.88 | 3.65 | 2.38 | 1.69 |
| FLCPVCGAQFTQKGNLLRHIKL [46F_47L_49P_50V_52G_53A_54Q_55F_67L_, Q9UKT9] | 0.29 | -0.0233 | 1.82 | 1.61 |
| FACPQCGAQFTQKGNLLRHIKL [46F_47A_49P_50Q_52G_53A_54Q_55F_67L_, Q9UKT9] | 0.495 | -1.5 | -0.396 | -1.08 |
| FVCPVCGAQFTQKGNLLRHIKL [46F_47V_49P_50V_52G_53A_54Q_55F_67L_, Q9UKT9] | -0.526 | 2.62 | 2.83 | 2.98 |
| FWCPQCGAQFTQKGNLLRHIKL [46F_47W_49P_50Q_52G_53A_54Q_55F_67L_, Q9UKT9] | 0.804 | 3.54 | 1.31 | 0.158 |
| FMCPVCGAQFTQKGNLLRHIKL [46F_47M_49P_50V_52G_53A_54Q_55F_67L_, Q9UKT9] | -0.258 | 1.27 | 2.9 | 1.78 |
| FFCPVCGAQFTQKGNLLRHIKL [46F_47F_49P_50V_52G_53A_54Q_55F_67L_, Q9UKT9] | 3.11 | 3.47 | 2.43 | 1.92 |
| FCCPVCGAQFTQKGNLLRHIKL [46F_47C_49P_50V_52G_53A_54Q_55F_67L_, Q9UKT9] | 2.69 | 2.25 | 2.84 | 2.3 |
